This note sets out measurements from PubChem BioAssay (NCI).

The nature of assay [1]: NCI Yeast Anticancer Drug Screen. Data for the rad50 strain (AID 155).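 Further: 0% = growth of vehicle-only cultures of the same strain.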 Particulars: S. cerevisiae rad50 strain growth inhibition; at 50.0 µM; stronger effect = higher value. The method, boiled down: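 Compounds were tested on a yeast strain with an engineered DNA damage repair alteration; the reported value is growth inhibition normalised to vehicle treatment.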
Assay [2] is described as follows: NCI Yeast Anticancer Drug Screen. Data for the mec2-1 strain (AID 157). Particulars: S. cerevisiae mec2-1 strain, at 50.0 µM, stronger effect = higher value. A digest of the protocol: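 Each compound was tested on mec2-1 yeast, a strain altered in DNA damage repair or cell cycle control. Growth inhibition is reported relative to vehicle.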
Assay [3] in a line: NCI Yeast Anticancer Drug Screen. Data for the sgs1 mgt1 strain (AID 161).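 Further: 0% = growth of cultures given vehicle only.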 The following applies: S. cerevisiae sgs1 mgt1 strain, at 50.0 µM, stronger effect = higher value. A digest of the protocol:
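Inhibition of yeast growth, normalised to vehicle-treated controls, is reported for a strain bearing genetic alterations in DNA damage repair.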

Assay [4] in a line: NCI Yeast Anticancer Drug Screen. Data for the cln2 rad14 strain (AID 165).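 Further: 0% = growth equal to vehicle treated cultures.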 Particulars: S. cerevisiae cln2 rad14 strain, at 50.0 µM, stronger effect = higher value. A digest of the protocol: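 Test compounds were added to cln2 rad14 yeast cultures; inhibition of growth was then determined by comparison with vehicle treatment.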
Assay [5] can be described thus: NCI Yeast Anticancer Drug Screen. Data for the bub3 strain (AID 167). Particulars: S. cerevisiae bub3 mutant strain, at 50.0 µM, stronger effect = higher value. A digest of the protocol:
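Growth of a checkpoint-deficient yeast mutant is measured after compound exposure. Values represent inhibition relative to vehicle.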

A short description of assay [6]: NCI Yeast Anticancer Drug Screen. Data for the mlh1 rad18 strain (AID 175). The following applies: S. cerevisiae mlh1 rad18 strain growth inhibition; at 50.0 µM; stronger effect = higher value. The method, boiled down:
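Inhibition values reflect reduced growth of mutant yeast versus vehicle-treated controls following compound exposure; the mutations affect DNA damage repair.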

The panel holds about 79,000 compounds, 15% with a hit somewhere; the sample as a whole holds those more often. Values without a mark were called inactive. The source made the active and inactive calls. No stated cut-off is given here; in the data, active means growth inhibition above about 70%; inactive means the rest.

In the case of `CCOC(=O)CC(=O)Nc1cc(C)cc(C)n1`, the growth inhibition in assay [1] was 2.1%; in assay [2], 14.5%; in assay [3], 9.5%; in assay [4] it was 32.6%; in assay [5] it was 25.1%; in assay [6], 5.7%.
Take `Cc1cc(C)c(C2=[N+]([O-])ON3CCc4ccccc4C23)c(C)c1` (stereo unspecified): the growth inhibition in assay [1] was 1.5%; in assay [2], -7.7%; in assay [3] it was -3.05%; in assay [4], 4.5%; in assay [5], -5.3%; in assay [6] it was -3.2%.
`O=C(O)c1ccc(C2C(=O)N[C@@H]3CCC[C@H]23)cc1` (stereo partly specified): the growth inhibition in assay [1] was -33%; in assay [2] it was -5.75%; in assay [3] it was -22.1%; in assay [4], 6.05%; in assay [5] it was -12.9%; in assay [6], -32.1%.
With `CCOc1nc(C(=O)O)cc2ccsc12`, the growth inhibition in assay [1] was 1.15%; in assay [2], -6.2%; in assay [3], 5.5%; in assay [4], -48.1%; in assay [5], -43.4%; in assay [6], 0%.
As for `Nc1c([N+](=O)[O-])cc(F)cc1C(F)(F)F`, the growth inhibition in assay [1] is -5.5%; in assay [2], -17.6%; in assay [3] it was 3.6%; in assay [4], -14.9%; in assay [5] it was 5.4%; in assay [6], 6.7%.
Consider `CCOC(=O)[C@H]1Nc2c(cccc2[N+](=O)[O-])[C@H]2OCC[C@@H]12`, for which the growth inhibition is -12.8% in assay [1]; -22.3% in assay [2]; -0.45% in assay [3]; 11.4% in assay [4]; -22.6% in assay [5]; -26.9% in assay [6].
As for `COC(=O)n1oc2c(Br)cc(Br)cc2c1=O`, the growth inhibition in assay [1] was -4.15%; in assay [2], -10.4%; in assay [3], 1.45%; in assay [4] it was -6.85%; in assay [5] it was -0.2%; in assay [6], 0.8%.
Consider `O=C(NCCc1ccccc1)[C@H]1CCCC[C@@H]1CCO`, for which the growth inhibition in assay [1] is 19.4%; in assay [2] it was 0.85%; in assay [3] it was -31.9%; in assay [4] it was 0.4%; in assay [5], -39.8%; in assay [6], -28.6%.
Regarding `CSc1nc(Br)nc2c1ncn2C1CC(Oc2ccc(C)cc2)C(COc2ccc(C)cc2)O1` (stereo unspecified), the growth inhibition was 13.4% in assay [1]; 4.3% in assay [2]; 22.1% in assay [3]; 18.6% in assay [4]; 17.1% in assay [5]; -23.8% in assay [6].
Turning to `O=[N+]([O-])c1cc(S(=O)(=O)O)cc(S(=O)(=O)O)c1O`, the growth inhibition in assay [1] is 12.6%; in assay [2] it was 2.6%; in assay [3] it was 13.2%; in assay [4] it was 19.6%; in assay [5], 16.5%; in assay [6] it was 18.1%.
As to `Nc1ccc(CCCCc2nc(N)nc(N)c2-c2ccc(Cl)c(Cl)c2)cc1`, the growth inhibition in assay [1] is 36.5%; in assay [2] it was 77% (active); in assay [3] it was 88.8% (active); in assay [4], 9.1%; in assay [5], 14.9%; in assay [6], 60.5%.
With `OCc1cc(Cl)cc(Cc2cc(Cl)cc(Cc3cc(Cl)cc(Cc4cc(Cl)cc(Cc5cc(Cl)cc(CO)c5O)c4O)c3O)c2O)c1O`, the growth inhibition in assay [1] was -14.8%; in assay [2] it was -17.4%; in assay [3], -9.35%; in assay [4] it was -28.4%; in assay [5], -18.9%; in assay [6] it was -27.9%.
Consider `O=[N+]([O-])c1ccc(Oc2cccc3ccccc23)c([N+](=O)[O-])c1`, for which the growth inhibition is 4.75% in assay [1]; 8.55% in assay [2]; 18.5% in assay [3]; -82.5% in assay [4]; 29.1% in assay [5]; 38.8% in assay [6].
Consider `O=C(ON=C1c2ccccc2C(Br)C(Br)c2ccccc21)c1ccccc1` (stereo unspecified), for which the growth inhibition in assay [1] was 38%; in assay [2] it was 16.9%; in assay [3], 35.7%; in assay [4], 17.6%; in assay [5], 49%; in assay [6], 30.6%.
On to `CN(C)c1cccc([N+](=O)[O-])c1`, for which the growth inhibition in assay [1] is -54.5%; in assay [2], -11%; in assay [3], -44.6%; in assay [4], -32.5%; in assay [5] it was -35.4%; in assay [6] it was -48.8%.
`COC(=O)C1Cc2cc3c(cc2C1=O)CCC3` (stereo unspecified): the growth inhibition in assay [1] was -19.2%; in assay [2] it was -12.8%; in assay [3], -2.8%; in assay [4] it was 6.75%; in assay [5] it was 20.4%; in assay [6] it was -5.45%.
Turning to `CCOC(=O)c1ccc(NC(=O)Nc2ccc(OC)c([N+](=O)[O-])c2)cc1`, the growth inhibition in assay [1] was -5.9%; in assay [2] it was -3.6%; in assay [3] it was 12.5%; in assay [4], -15.7%; in assay [5], 17.8%; in assay [6], -5.2%.
As for `COc1ccc(Cc2cn(C)cc(Cc3ccc(OC)cc3)c2=O)cc1`, the growth inhibition in assay [1] is 4.7%; in assay [2], 0.8%; in assay [3], 7.15%; in assay [4], -7.45%; in assay [5] it was -1.2%; in assay [6], -4.45%.
Consider `CC(=O)Oc1ccc(C(c2ccccc2)c2ccccc2)c2ccccc12`, for which the growth inhibition was -9.8% in assay [1]; -13.4% in assay [2]; -1.95% in assay [3]; 2.85% in assay [4]; -52.8% in assay [5]; -18.9% in assay [6].
In the case of `C=CCSC(=S)NC`, the growth inhibition in assay [1] was -6.2%; in assay [2], -7.5%; in assay [3], -2.7%; in assay [4] it was 10.2%; in assay [5], -0.9%; in assay [6], 8.4%.
In the case of `O=C1NC(=O)C(=CN2C(=O)/C(=C/c3ccc(O)cc3)SC2=S)C(=O)N1`, the growth inhibition in assay [1] is -6.6%; in assay [2], -5.7%; in assay [3], 23.1%; in assay [4], 9.15%; in assay [5] it was 1.8%; in assay [6], 14.7%.
